In PubChem BioAssay (NCI):
Compounds without any hit were thinned out: in the full panel of roughly 79,000, 15% have a hit. No stated cut-off is given here; in the data, active means growth inhibition above about 70%; inactive means the rest.

Tests used:
[1] = NCI Yeast Anticancer Drug Screen. Data for the rad50 strain (AID 155);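 further: 0% = growth of vehicle-only cultures of the same strain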; conditions: S. cerevisiae rad50 strain growth inhibition; at 50.0 µM; stronger effect = higher value
Procedure, shortened: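 Relative growth inhibition (compound vs vehicle) was measured in yeast with a defined repair-gene alteration.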

[2] = NCI Yeast Anticancer Drug Screen. Data for the mec2-1 strain (AID 157); conditions: S. cerevisiae mec2-1 strain, at 50.0 µM, stronger effect = higher value
Procedure, shortened: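 Mutant yeast (mec2-1) grown with compound; growth inhibition relative to vehicle control reported.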

[3] = NCI Yeast Anticancer Drug Screen. Data for the sgs1 mgt1 strain (AID 161);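 further: 0% = growth of cultures given vehicle only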; conditions: S. cerevisiae sgs1 mgt1 strain, at 50.0 µM, stronger effect = higher value
Procedure, shortened: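 Growth of a repair-deficient yeast mutant was monitored after compound treatment and expressed as inhibition relative to vehicle-treated cultures.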

[4] = NCI Yeast Anticancer Drug Screen. Data for the cln2 rad14 strain (AID 165);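 further: 0% = growth equal to vehicle treated cultures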; conditions: S. cerevisiae cln2 rad14 strain, at 50.0 µM, stronger effect = higher value
Procedure, shortened: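 Readout is yeast growth inhibition versus vehicle-treated controls, using a strain with cln2 and rad14 alterations exposed to compound.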

[5] = NCI Yeast Anticancer Drug Screen. Data for the bub3 strain (AID 167); conditions: S. cerevisiae bub3 mutant strain, at 50.0 µM, stronger effect = higher value
Procedure, shortened: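 Screening used yeast with an engineered genetic alteration affecting cell cycle control. Compound-exposed cultures were compared with vehicle cultures, and reduced growth was taken as inhibition.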

[6] = NCI Yeast Anticancer Drug Screen. Data for the mlh1 rad18 strain (AID 175); conditions: S. cerevisiae mlh1 rad18 strain growth inhibition; at 50.0 µM; stronger effect = higher value
Procedure, shortened: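 Genetically defined yeast (DNA repair-deficient) exposed to compounds; growth inhibition determined relative to vehicle.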

Measured: growth inhibition

COc1cc2c(c(OC)c1OC)-c1c(cc3c(c1OC)OCO3)C1OC2C(C)C1C (configuration not stated) (tested in a mixture with another compound)
inactive: [1] -23.6% | [2] -55% | [3] -9% | [4] -20.4% | [5] -20.6% | [6] -39.2%

C1CCOC2(CCC3(CC2)OCCCCO3)OC1
inactive: [1] -16.5% | [2] 2.55% | [3] -18.2% | [4] -44.2% | [5] -10.2% | [6] -39.4%

CC(/C=C/c1ccccc1)=N\N=C(C)\C=C\c1ccccc1
inactive: [1] 0.45% | [2] -20.2% | [3] -31.4% | [4] 20.9% | [5] -37.8% | [6] -23.4%

CC1=NN(c2ccc(S(=O)(=O)O)cc2)C(=O)C1N=Nc1ccc(C)c(S(=O)(=O)Nc2ccccc2)c1 (configuration not stated)
inactive: [1] 5.95% | [2] -17.9% | [3] 8% | [4] 15% | [5] 5.45% | [6] 10.8%

CC(=O)OC1=C(C)C2=C3OC(=O)C(C)=C3CC[C@@]2(C)CC1
inactive: [1] 3.7% | [2] 1.2% | [3] 6.85% | [4] 19.4% | [5] 25% | [6] 6.95%

N#CCC(=O)N/N=C\C(O)C(O)C(O)C(O)CO (configuration not stated)
inactive: [1] 0.1% | [2] 2.6% | [3] -10.8% | [4] -1.45% | [5] 4.5% | [6] 11.1%

O=Cc1sccc1NC(=O)c1ccccc1
inactive: [1] 2.65% | [2] -14.6% | [3] -18% | [4] -18.1% | [5] -7.5% | [6] 9.15%

Cc1cnc2cc(Cl)ccc2c1NCCN(CC(C)C)CC(C)C
inactive: [1] -11% | [2] 0.7% | [3] -10.6% | [4] -22.5% | [5] 0.05% | [6] -30.8%

O=C(O)c1cccc2c1C1CCC2c2cccc(C(=O)O)c21
inactive: [1] -29.2% | [2] 0.95% | [3] 15.6% | [4] 3.05% | [5] -2.6% | [6] 9.7%

C(=N\c1nnc2ccccn12)/c1ccccc1
inactive: [1] 0.2% | [2] -6.8% | [3] -21.7% | [4] -9.6% | [5] -13.7% | [6] -28.3%

COc1cc2c(cc1O)C(=O)CCC(C(=O)O)=C2
inactive: [1] 14.2% | [2] -12.8% | [3] 3.65% | [4] -14.8% | [5] 2% | [6] 14.6%

CCCCCCCCCCCCCCCCCC(=O)OCC([N+](=O)[O-])([N+](=O)[O-])[N+](=O)[O-]
inactive: [1] -9.3% | [2] -1.3% | [3] -5.3% | [4] -19% | [5] -26.1% | [6] 1.9%

N#CC(c1cnc2ccccc2n1)c1cccc2ccccc12 (configuration not stated)
inactive: [1] -0.3% | [2] 5.9% | [3] 1% | [4] -5.75% | [5] -5.3% | [6] 13%

Clc1ccc2cc(Cl)c3ccccc3c2c1
inactive: [1] -17.4% | [2] -24.4% | [3] -16.4% | [4] -20.9% | [5] 4.25% | [6] -0.05%

O=[N+]([O-])C1CCCCC1
inactive: [1] -11.8% | [2] -34.6% | [3] 3.3% | [4] 17.6% | [5] -8.35% | [6] 14.1%

S=C(NCN1CCOCC1)NCN1CCOCC1
inactive: [1] -14.8% | [2] 5.75% | [3] -5.2% | [4] -2.7% | [5] 2.05% | [6] -16%

CCOC(=O)c1cnc(N(C)C)nc1SC(=N)N
inactive: [1] -15.2% | [2] -0.7% | [3] -24.4% | [4] -53.9% | [5] -7.5% | [6] -18.6%

CN1CC2(C)OC3(CC2(C)N1C)N(C)N(C)CC3(C)O (configuration not stated)
inactive: [1] -12.2% | [2] -1.9% | [3] -12.8% | [4] 40% | [5] 11.8% | [6] -8.95%

COc1ccc2c3c([nH]c2c1)CCN(CCCC(=O)c1ccc(F)cc1)C3
inactive: [1] -8.15% | [2] -4% | [3] 42.6% | [4] 31.1% | [5] 45.2% | [6] 1.8%

Cc1cc(O)c([N+](=O)[O-])cc1C
inactive: [1] -8.05% | [2] -1.85% | [3] -15.2% | [4] -1.75% | [5] 3.75% | [6] -3.55%

CC(C)(C)c1ccc2c(c1)C(O)(C#Cc1ccccc1)c1ccccc1C2(O)C#Cc1ccccc1 (configuration not stated)
inactive: [1] 11.6% | [2] -7.5% | [3] 1.5% | [4] 9.35% | [5] 0.05% | [6] 14.1%

Nc1nnc2nc(CC(=O)c3ccccc3[N+](=O)[O-])c(CC(=O)c3ccccc3[N+](=O)[O-])nn12
inactive: [1] 1% | [2] 6.05% | [3] 18.1% | [4] -13.3% | [5] -27.4% | [6] 8.8%

O=C(Nc1ccc(Cl)cc1C(F)(F)F)C(=O)C1CCCS1(=O)=O (configuration not stated)
inactive: [1] -7.05% | [2] -10.9% | [3] -4.5% | [4] 12.9% | [5] -6.4% | [6] -8.8%

CC[N+](CC)(CC)CCCC[P+](CC)(CC)CC
inactive: [1] 15.8% | [2] -9.15% | [3] 8.8% | [4] 9.9% | [5] 10.2% | [6] 13.7%

O=C(O)c1ccc(Cl)cc1C(=O)c1ccc(Cl)cc1
inactive: [1] 1.25% | [2] 8.75% | [3] -2.55% | [4] -42.9% | [5] -1.7% | [6] -13.1%

Nc1nc2ccc(Br)cc2s1
inactive: [1] 9.3% | [2] 26.6% | [3] 35.9% | [4] 11.6% | [5] 32.5% | [6] 32.4%

Cc1ccc(S(=O)(=O)n2oc(N)c(Cc3ccccc3)c2=O)cc1
inactive: [1] -25.4% | [2] -0.15% | [3] 7.8% | [4] -23.5% | [5] 19.2% | [6] -2.55%

CCc1ccccc1Cc1ccccc1
inactive: [1] 1.8% | [2] -4.75% | [3] -0.2% | [4] 4.65% | [5] -1.55% | [6] 10.7%

CCCCCCCCCCCCNC(C)C1=C(O)c2ccccc2C(=O)C1=O (configuration not stated)
inactive: [1] 52.6% | [2] 20.3% | [3] 50% | [4] 25.9% | [5] 15% | [6] 44.9%

COc1cc(/C=C2\N=C(C)OC2=O)ccc1O
inactive: [1] -2.8% | [2] -6.5% | [3] 5.7% | [4] -65.5% | [5] 2.95% | [6] 2.05%

Cn1ccnc1CCc1ccc(F)cc1F
inactive: [1] -37.2% | [2] -20.8% | [3] -2.75% | [4] -0.15% | [5] -2.2% | [6] -22.2%

CCOC(=O)C1C(C)NC(C)C(C(=O)OCC)C1C (configuration not stated)
inactive: [1] 15.9% | [2] 1.05% | [3] 3.4% | [4] -44.5% | [5] 5.3% | [6] 26.1%

O=C(N=Nc1c(O)[nH]c2c(Cl)cc(Cl)cc12)C(=O)Nc1cccc(C(F)(F)F)c1
inactive: [1] -8.85% | [2] -14% | [3] -24.6% | [4] 13.8% | [5] -23.8% | [6] -14%

COc1ccc2nc(C)cc(N/N=C/c3cccc(C)n3)c2c1
inactive: [1] 3.95% | [2] -19.2% | [3] -1.55% | [4] -0.8% | [5] -29.8% | [6] -22.1%

c1ccc2c(c1)CCc1cc3cc4c(nc3nc1-2)-c1ccccc1CC4
inactive: [1] -14.4% | [2] -15.8% | [3] -14.1% | [4] -9.4% | [5] -1.75% | [6] -15.2%

COc1cc(/C=N/N=C(\N)NO)cc(Cl)c1O
inactive: [1] -20.4% | [2] -29.1% | [3] -27.3% | [4] -19.2% | [5] -8% | [6] -36.1%

COc1ccc(C2=NC(=O)OC2(C)C)cc1
inactive: [1] -6.95% | [2] -20.2% | [3] -5.7% | [4] -11% | [5] -8.6% | [6] -10.2%
